In PubChem BioAssay AID686970 (National Center for Advancing Translational Sciences (NCATS), 2013):
Among all 360,000 compounds or so, about 6,000 (1.7%) were called active. Not shown: some 8% with an inconclusive outcome. Calls follow the shape of the dose curve; as a rule, active = well fitted cell-killing curve with a large enough effect; inconclusive = small, poorly fitted or top-dose-only effect, or effect the other way; inactive = flat fitted curve, though single readings scatter. The sample as a whole holds a higher share of actives than the screen did.

assay: qHTS for induction of synthetic lethality in tumor cells producing 2HG: qHTS for the HT-1080-NT fibrosarcoma cell line; conditions: HT-1080-NT fibrosarcoma viability, CellTiter-Glo ATP luminescence, 48 h; series mostly up to 46.1 µM; activity, negative = less viability: at the top concentration;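 also: NT is the 2HG producing partner of a matched IDH1 knockdown line; nearly all actives have a fitted effect of over 55% in size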;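 as to activity, negative = less viability: 0% = DMSO-treated cells and -100% = media-only wells without cells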
In short: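 Viability by CellTiter-Glo luminescence after 48 h compound exposure at 37C of HT-1080-NT cells (750/well, RPMI, 5% FBS). % activity scaled between DMSO wells and medium-only wells, then curve-fitted and categorized by curve class.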
Potency is read from the fitted curve at half-maximal effect.

Row | Compound | activity, negative = less viability | Potency
1 | COc1ccc([C@H]2CC(=O)C[C@@H](CCn3cc(CC4CCCC4)nn3)O2)cc1 | 2.3% (inactive) | –
2 | COC(=O)[C@H]1C[C@H](OC(=O)NCc2ccccc2)[C@@]2(O)CN(S(=O)(=O)c3ccc(C)cc3)CC2[C@H]1C(=O)OC (some centres undefined) | -0.355% (inactive) | –
3 | COc1ccc(-c2nn(-c3ccccc3)cc2C(=O)Nc2nccs2)cc1OC | -2.1% (inactive) | –
4 | CCOc1ccc(CCN2C(=O)c3cccnc3C2=O)cc1OCC | 17.8% (inactive) | –
5 | CS(=O)(=O)/C(C#N)=C/c1cccn1S(=O)(=O)c1ccc([N+](=O)[O-])cc1 | 5.67% (inactive) | –
6 | COc1ccc(OC)c(CN2C(=O)CCC2(C)c2nnnn2Cc2ccccc2)c1 (centres undefined) | 6.01% (inactive) | –
7 | CCCCC(=O)N(C)c1c(CC)nc2c(OCc3ccc(S(C)(=O)=O)cc3)cccn12 | -15% (inactive) | –
8 | CCCCC[C@@H]1C=C(C(=O)OCC)[C@H](c2ccccc2)N1S(=O)(=O)c1ccc(C)cc1 | -18.3% (inactive) | –
9 | CCOC(=O)c1cc(-c2sc(NC(=O)c3ccccc3)nc2C)n(-c2ccc(Br)cc2)n1 | -3.27% (inactive) | –
10 | Cc1cccc(C)c1NC(=O)CN(C)C(=O)CCC(=O)c1ccccc1 | 15.1% (inactive) | –
11 | Cn1c(=N)n(CC(O)c2ccccc2)c2ccccc21 (centres undefined) | -3.88% (inactive) | –
12 | O=C(Nc1cnn(Cc2ccc(Cl)cc2)c1)C1CCCC1 | -3.72% (inactive) | –
13 | O=C(NCc1ccc(F)cc1F)[C@@H]1CCCN1C(=O)[C@@H]1CCCN1C(=O)c1cccc(Cl)c1 | 10.8% (inactive) | –
14 | COc1ccccc1N1CCN(C(=O)c2cc(=O)c3cc(C)cc(C)c3o2)CC1 | – | 0.0206 µM (active)
15 | CCNC(=O)C1(C)CCCN(Cc2noc(-c3ccccc3OC)n2)C1 (centres undefined) | 19.6% (inactive) | –
16 | Cc1[nH]c(=O)c(C(=O)/C=C/c2ccccc2)c2c1CCCC2 | – | 7.08 µM (active)
17 | O=C(C1CCN(S(=O)(=O)c2cccs2)CC1)N1CCCCCC1 | -5.25% (inactive) | –
18 | COc1cccc(OCC(=O)NCCS(=O)(=O)N2CCN(c3ccccc3)CC2)c1 | 8.66% (inactive) | –
19 | CCOC(=O)[C@]12CCC=C1N(Cc1cccc3ccccc13)C(=O)[C@H](CC(=O)NCc1cccc(C(F)(F)F)c1)C2 | -28.6% (inactive) | –
20 | CC(C)(C)c1ccc(/C=C/C(=O)Nc2ncccn2)cc1 | -10.7% (inactive) | –
21 | O=C(NCCS(=O)(=O)N1CCN(c2ccccc2)CC1)c1cc(=O)c2ccccc2o1 | 0.636% (inactive) | –
22 | CC(Sc1ccc(S(=O)(=O)N2CCN(C)CC2)cn1)C(=O)NC1CCCC(C)C1C (centres undefined) | 0.927% (inactive) | –
23 | Oc1ccc(N2CCN(C(=S)NCc3ccccc3)CC2)cc1 | – | 9.2 µM (active)
24 | COc1ccc(S(=O)(=O)/N=C2\C=C(NS(=O)(=O)c3ccccc3)C(=O)c3ccccc32)cc1 | – | 18.4 µM (active)
25 | COc1cc2nc(N3CCCN(C)CC3)nc(NC(C)C)c2cc1OC | -15.7% (inactive) | –

Row | Compound | activity, negative = less viability | Potency
26 | COc1ccc(CNS(=O)(=O)c2ccc(-c3cnc(C4CC4)o3)cc2)cc1 | -19.8% (inactive) | –
27 | CN(C)CCCn1c(=O)n(Cc2ccccc2)c(=O)c2c3c(sc21)CCCCC3 | – | 16.4 µM (active)
28 | CC(=O)Nc1cnc(-c2ccc(O)cc2C)cn1 | 11.8% (inactive) | –
29 | CC(=O)OCC(C)n1c(=O)c2ccccc2n1C(C)=O (centres undefined) | 3.8% (inactive) | –
30 | O=C(Nc1ccc2c(c1)[C@@H]1C[C@@H](CC(=O)N3CCCCC3)O[C@@H](CO)[C@@H]1O2)NC1CCCCC1 | -11% (inactive) | –
31 | C/C(=N\NC(=O)Cc1ccc(Cl)cc1)c1ccccn1 | – | 1.78 µM (active)
32 | COc1cccc(/C=N/NC(=O)CNC(=O)c2ccc(S(=O)(=O)N3CCOCC3)cc2)c1OC | -6.44% (inactive) | –
33 | CC(C)C[C@H]1CNC(=O)C(=O)N1C[C@@H]1CCCN1C[C@H](Cc1ccccc1)N1C[C@H](CC(C)C)N(CC2CCCCCC2)C(=O)C1=O | 23% (inactive) | –
34 | CC1CCCCN1CCCNC(=O)Cn1ncc2c([nH]c3ccccc32)c1=O (centres undefined) | -7.98% (inactive) | –
35 | CCCCNC(=O)C[C@@H]1C[C@@]2(C(=O)OCC)CCC=C2N(Cc2cccc3ccccc23)C1=O | -3.48% (inactive) | –
36 | OC[C@@H]1CN(C2CCCC2)C[C@H](n2cnc3c(NC4CCC4)ncnc32)O1 | 6.22% (inactive) | –
37 | O=C1NC(c2ccc(-c3ccccc3[N+](=O)[O-])o2)C(C(=O)c2ccc(Cl)cc2)C(O)(C(F)(F)F)N1 (centres undefined) | – | 16.4 µM (active)
38 | O=S(=O)([N-]c1nc2ccccc2nc1-[n+]1ccc(Cc2ccccc2)cc1)c1ccc(Br)s1 | – | 14.6 µM (active)
39 | CCOC(=O)N1CCN(C(=O)C[C@@H]2C[C@@]3(C(=O)OC)CCCCC=C3N(CCC3=CCCCC3)C2=O)CC1 | -17.7% (inactive) | –
40 | CN1CN(C)c2ccc([N+](=O)[O-])c3cccc1c23 | -4.95% (inactive) | –
41 | Fc1cnc(N2CCOCC2)nc1NCc1ccccc1 | -4.29% (inactive) | –
42 | N#Cc1cccc(NC(=O)COC(=O)c2ccccc2C(=O)c2ccc(Cl)c([N+](=O)[O-])c2)c1 | – | 7.31 µM (active)
43 | COC(=O)C[C@H]1C=C[C@@H](NS(=O)(=O)c2ccc(C)cc2)[C@@H](CO)O1 | 22.6% (inactive) | –
44 | Cc1ccc(-c2nn(-c3ccccc3)cc2C(=O)NCCCN2CCCC2=O)cc1 | -5.81% (inactive) | –
45 | O=C(NNS(=O)(=O)c1ccc(F)cc1)c1ccc([N+](=O)[O-])cc1Cl | 2.11% (inactive) | –
46 | CCC(C)CN1C(=O)CSCC1(C)C(=O)NCc1ccccc1 (centres undefined) | -3.54% (inactive) | –
47 | Cn1c(=O)c2c(ncn2CCc2ccccc2)n(C)c1=O | 10.3% (inactive) | –
48 | COc1ccc(CNC(=O)Cc2ccc(-c3ccccc3)cc2)cc1OC | – | 14.6 µM (active)
49 | COc1cccc(CNc2nc(NCc3cccs3)nc3ccsc23)c1 | – | 18.4 µM (active)
50 | COc1ccc(-c2cc(C(=O)NCCCN3CCOCC3)no2)cc1 | 12.7% (inactive) | –

Row | Compound | activity, negative = less viability | Potency
51 | CCOc1cc(/C=C(\C#N)c2nc(-c3cccs3)c(NC(C)=O)s2)ccc1O | – | 3.26 µM (active)
52 | Clc1cccc(Cl)c1OCCOCCNCc1ccccc1 | -2.39% (inactive) | –
53 | CCc1nnc(NC(=O)c2cc(S(=O)(=O)N3CCCCC3)ccc2C)s1 | 4.89% (inactive) | –
54 | Cc1cc([N+](=O)[O-])ccc1NS(=O)(=O)c1ccccc1 | -9.92% (inactive) | –
55 | COCCNC(=O)c1ccc(Cn2c(SCC(=O)NCC3CCCO3)nc3ccc(Br)cc3c2=O)cc1 (centres undefined) | -9.16% (inactive) | –
56 | COc1ccccc1CNC(=O)c1cc(-c2cc(F)ccc2OC)n[nH]1 | -1.62% (inactive) | –
57 | O=C(CCC(=O)OCc1ccc(Cl)cc1)Nc1ccccc1 | 8.34% (inactive) | –
58 | Cc1ccc(OCC(=O)OC(C)CN(C)Cc2ccccc2)cc1 (centres undefined) | 1.64% (inactive) | –
59 | CC(CN1CCOCC1)OC(=O)c1ccc(Cl)cc1Cl (centres undefined) | -1.94% (inactive) | –
60 | Cc1cccc(C)c1-n1nnnc1C1(C)CCC(=O)N1CCOc1ccccc1 (centres undefined) | 2.56% (inactive) | –
61 | C[C@H](CO)N1C[C@H](C)[C@H](CN(C)C(=O)c2ccncc2)OCc2ccccc2-c2c(n(C)c3ccccc23)C1=O | -7.32% (inactive) | –
62 | CCN(CC(=O)Nc1ccc(NC(C)=O)cc1)C(=O)C1CC(=O)N(c2ccc3c(c2)OCCO3)C1 (centres undefined) | 4.08% (inactive) | –
63 | CCCNC(=O)C1(C)CCN1C(=O)C1(c2ccccc2)CC1 (centres undefined) | 21.2% (inactive) | –
64 | C[C@@H]1CN([C@H](C)CO)C(=O)CCCn2cc(nn2)CO[C@H]1CN(C)S(=O)(=O)c1ccc(Oc2ccccc2)nc1 | 9.83% (inactive) | –
65 | c1cc(-c2ccc3[nH]ccc3c2)n2ccnc2c1 | -16.8% (inactive) | –
66 | COc1ccc2nc(/N=C(\N)NC(=O)Nc3ccccc3)nc(C)c2c1 | -18.5% (inactive) | –
67 | Cn1c(=O)c([N+](=O)[O-])c(Oc2ccccc2)c2ccccc21 | – | 18.4 µM (active)
68 | CC1=C(C(=O)N2CCOCC2)CC(CC(=O)NCc2cccc3ccccc23)C(=O)N1CCC1=CCCCC1 (centres undefined) | 2.57% (inactive) | –
69 | C=CCC[C@H](CCCCC)OC(=O)/C=C/[C@H](O)[C@@H](O)C[C@@H](O)CC=C | -23.8% (inactive) | –
70 | C=CCC[C@@H](CCCCC)OC(=O)/C=C/[C@@H](O)[C@H](O)C[C@H](O)CC=C | -18.2% (inactive) | –
71 | CCn1cc(CN2CCC(C(=O)Nc3cccc(-c4cccc(Cl)c4)c3)CC2)cn1 | – | 14.6 µM (active)
72 | Cc1ccc(-c2cc(=O)c3ccc(F)cc3[nH]2)cc1 | -26% (inactive) | –
73 | O=[N+]([O-])c1ccc(N2CCOCC2)cc1 | -6.24% (inactive) | –
74 | CN(C)c1nc(=Nc2cccc(Cl)c2)ss1 | 0.234% (inactive) | –
75 | COC(=O)[C@]12CCCCC=C1N(Cc1cccc3ccccc13)C(=O)[C@H](CC(=O)N1CCOCC1)C2 | -14.1% (inactive) | –

Row | Compound | activity, negative = less viability | Potency
76 | CC1=C(C(=O)N2CCOCC2)CC(CC(=O)NCC2CCCCC2)C(=O)N1Cc1ccc(F)cc1 (centres undefined) | 1.38% (inactive) | –
77 | CCS(=O)(=O)N1CCCC(C(=O)NCc2ccc(C)cc2)C1 (centres undefined) | 9.86% (inactive) | –
78 | CCc1ccccc1NC(=O)CSc1nnc([C@@H](NC(=O)OC(C)(C)C)C(C)CC)o1 (some centres undefined) | 2.65% (inactive) | –
79 | CC1CN(C(=O)c2cccc(NS(=O)(=O)c3ccc(Br)cc3)c2)CC(C)O1 (centres undefined) | -3.46% (inactive) | –
80 | O=C(NCc1ccccc1Cl)c1csc([C@@H]2O[C@H](CO)[C@@H](O)[C@H]2O)n1 | 6.23% (inactive) | –
81 | Cc1cc(C)c2c(=O)n3c(nc2c1)C(CC(C)C)NC(=O)c1cc2ccccc2cc1-3 (centres undefined) | 4.37% (inactive) | –
82 | COc1cc(OC)cc(C(=O)N[C@H](C(=O)Nc2nc3ccccc3[nH]2)C(C)C)c1 | – | 1.16 µM (active)
83 | Clc1ccc(-c2cc(-c3ccccn3)on2)c(Cl)c1 | -22.7% (inactive) | –
84 | C#CCOCCOCCOCCNc1nc(N2CCN(C(=O)CCCCCCCCCCNC(=O)[C@H]([C@@H](C)CC)n3cc(CCCCN=C(N)N)nn3)CC2)nc(N2CCN(C(=O)CCCCCCCCCCNC(=O)[C@H](CO)n3cc(CCCSC)nn3)CC2)n1 | – | 23.1 µM (active)
85 | CC1Cc2[nH][nH]c(=O)c2C(C2CCCC2)O1 (centres undefined) | 3.75% (inactive) | –
86 | CC1(C(=O)Nc2cccc3cccnc23)CCN1C(=O)CCC1CCCC1 (centres undefined) | -2.99% (inactive) | –
87 | CCCN1CCn2c3c(c4cc(Br)ccc42)CCCC31 (centres undefined) | 2.41% (inactive) | –
88 | COc1ccc(Nc2cc(C)nc(-n3nc(C)cc3C)n2)cc1 | – | 1.12 µM (active)
89 | CC(C)CCC(=O)Nc1cc(S(=O)(=O)N2CCOCC2)ccc1N1CCCC1 | 4.49% (inactive) | –
90 | O=C(CCCOc1ccc(Cl)cc1Cl)NNC(=O)C1CCC1 | -13.1% (inactive) | –
91 | O=C(Nc1ccc(Cl)c(C(F)(F)F)c1)C1Cc2c(-c3ccccc3Oc3ccccc3)ccnc2O1 (centres undefined) | -2.68% (inactive) | –
92 | O=C(NCc1ccccn1)[C@@H]1CCCN1C(=O)[C@@H]1CCCN1C(=O)c1ccccc1 | 19.3% (inactive) | –
93 | CCn1cc(CN2CCC(n3nccc3NC(=O)CCCc3ccccc3)CC2)c(C)n1 | -1.72% (inactive) | –
94 | COc1ccc(C2Nc3ccc(NC(=O)COC(C)=O)cc3C(=O)N2Cc2ccccc2)cc1COc1ccc(NC(C)=O)cc1 (centres undefined) | -28.8% (inactive) | –
95 | NS(=O)(=O)c1ccc(CNC(=O)c2cc(S(=O)(=O)N3CCOCC3)ccc2N2CCCC2)cc1 | 0.267% (inactive) | –
96 | COc1cccc(/C=N/Nc2cc(C)nc(-c3ccccc3O)n2)c1O | – | 8.2 µM (active)
97 | CN(c1ccccc1)S(=O)(=O)c1ccc(Cl)c(C(=O)NCCc2c[nH]c3ccccc23)c1 | -7.85% (inactive) | –
98 | CSc1ncnc2c1ncn2CCCNCC(C)c1ccccc1 (centres undefined) | -0.244% (inactive) | –
99 | CC1(C)CC(N2CCN(C(c3ccccc3)c3ccccc3)CC2)=CC(=[N+]2CCCCC2)C1 | – | 2.06 µM (active)
